Consider 36 compounds from PubChem BioAssay (NCATS).

Inconclusive results are not listed. A call without a number means that no potency is given here. The source made the active and inactive calls. Unless noted, calls follow the shape of the dose curve; as a rule, active = well fitted inhibition curve with a large enough effect; inconclusive = small, poorly fitted or top-dose-only effect; inactive = no such curve, though single readings can be large or run the other way.

Atrial natriuretic peptide receptor 2 (Homo sapiens), sequence (P20594 whole entry, looked up): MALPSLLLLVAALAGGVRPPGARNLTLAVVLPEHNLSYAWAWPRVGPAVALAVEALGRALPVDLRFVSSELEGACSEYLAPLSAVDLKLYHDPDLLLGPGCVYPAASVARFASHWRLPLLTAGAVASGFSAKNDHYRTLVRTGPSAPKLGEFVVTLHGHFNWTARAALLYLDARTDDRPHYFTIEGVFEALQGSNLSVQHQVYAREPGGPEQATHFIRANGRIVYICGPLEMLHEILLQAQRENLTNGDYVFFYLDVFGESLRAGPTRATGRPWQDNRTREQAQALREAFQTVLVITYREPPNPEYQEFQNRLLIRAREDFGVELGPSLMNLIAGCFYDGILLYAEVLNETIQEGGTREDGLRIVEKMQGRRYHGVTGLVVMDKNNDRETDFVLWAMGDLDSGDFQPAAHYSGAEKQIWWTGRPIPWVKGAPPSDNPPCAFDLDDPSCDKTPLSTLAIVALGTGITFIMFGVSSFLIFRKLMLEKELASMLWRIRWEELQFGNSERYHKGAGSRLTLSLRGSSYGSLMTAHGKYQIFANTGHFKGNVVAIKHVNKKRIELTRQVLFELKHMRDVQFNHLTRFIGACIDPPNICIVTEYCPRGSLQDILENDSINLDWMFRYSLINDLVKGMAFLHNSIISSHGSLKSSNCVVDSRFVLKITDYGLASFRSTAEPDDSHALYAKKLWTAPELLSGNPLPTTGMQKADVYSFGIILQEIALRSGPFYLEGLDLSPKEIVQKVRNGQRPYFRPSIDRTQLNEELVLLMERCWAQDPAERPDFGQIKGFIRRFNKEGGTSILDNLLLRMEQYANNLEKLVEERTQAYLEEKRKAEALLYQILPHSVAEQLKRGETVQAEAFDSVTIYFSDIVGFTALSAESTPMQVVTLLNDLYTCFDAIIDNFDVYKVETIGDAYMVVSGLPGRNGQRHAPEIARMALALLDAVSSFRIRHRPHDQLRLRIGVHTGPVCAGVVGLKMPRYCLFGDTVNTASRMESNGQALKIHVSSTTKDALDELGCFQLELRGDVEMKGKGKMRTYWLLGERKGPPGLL
Atrial natriuretic peptide receptor 1 (Homo sapiens), sequence (P16066 whole entry, looked up): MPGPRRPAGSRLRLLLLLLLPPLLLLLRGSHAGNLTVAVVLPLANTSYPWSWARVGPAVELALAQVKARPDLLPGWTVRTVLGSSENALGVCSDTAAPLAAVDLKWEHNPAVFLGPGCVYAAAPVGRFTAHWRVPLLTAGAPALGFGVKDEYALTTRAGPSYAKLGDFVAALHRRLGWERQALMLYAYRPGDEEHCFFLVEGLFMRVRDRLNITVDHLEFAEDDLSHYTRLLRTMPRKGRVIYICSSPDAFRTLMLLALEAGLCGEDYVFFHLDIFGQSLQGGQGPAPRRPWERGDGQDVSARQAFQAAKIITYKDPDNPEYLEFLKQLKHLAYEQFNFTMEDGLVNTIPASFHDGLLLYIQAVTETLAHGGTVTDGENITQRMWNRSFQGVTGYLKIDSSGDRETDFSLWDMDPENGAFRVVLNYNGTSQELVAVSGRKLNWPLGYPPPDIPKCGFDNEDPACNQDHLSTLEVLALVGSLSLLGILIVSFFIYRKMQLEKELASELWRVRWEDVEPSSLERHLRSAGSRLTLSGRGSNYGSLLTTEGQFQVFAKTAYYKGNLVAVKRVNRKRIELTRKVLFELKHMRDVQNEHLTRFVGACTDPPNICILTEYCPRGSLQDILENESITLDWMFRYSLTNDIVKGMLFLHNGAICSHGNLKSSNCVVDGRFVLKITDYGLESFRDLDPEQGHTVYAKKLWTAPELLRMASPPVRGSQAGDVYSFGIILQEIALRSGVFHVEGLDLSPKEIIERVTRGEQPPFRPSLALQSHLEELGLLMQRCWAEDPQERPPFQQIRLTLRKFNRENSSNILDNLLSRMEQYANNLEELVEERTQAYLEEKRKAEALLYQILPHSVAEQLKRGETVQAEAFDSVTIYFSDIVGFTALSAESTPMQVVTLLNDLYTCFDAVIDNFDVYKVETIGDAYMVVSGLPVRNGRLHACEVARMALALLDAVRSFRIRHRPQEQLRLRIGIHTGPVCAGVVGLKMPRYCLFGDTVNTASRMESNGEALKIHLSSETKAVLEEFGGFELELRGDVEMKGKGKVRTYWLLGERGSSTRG

One experiment has as its target Atrial natriuretic peptide receptor 1 (Homo sapiens) (UniProt P16066). As to the kind of experiment: Natriuretic polypeptide receptor (hNpr1) antagonism - Pilot screen (AID 1347049; calls by dose curve;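 also: agonist-evoked cGMP luminescence read 20 min after hNppA addition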). As to conditions: hNpr1 cells, antagonist mode cGMP read-out; series mostly up to 57.5 µM. In outline: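 HEK293 cells expressing hNpr1 and GloSensor cGMP luciferase, 1500/well, loaded with 2% GloSensor reagent 2 h, compound 30 min at room temperature; luminescence read before and 20 min after 0.1 nM hNppA stimulation.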
In the case of `Cc1ccc(/C(=C\CN2CCCC2)c2ccccn2)cc1`, the Potency entry was “inactive”.
Turning to `CN(C(=O)CCCOc1ccc2[nH]c(=O)ccc2c1)C1CCCCC1`, the Potency entry is “inactive”.
In the case of `CCn1nc(C(=O)O)c(=O)c2cc3c(cc21)OCO3`, the Potency entry was “inactive”.
Take `O=C(CCCN1CCC(O)(c2cccc(C(F)(F)F)c2)CC1)c1ccc(F)cc1`: the Potency entry was “inactive”.
As for `NC(N)=N/N=C/c1c(Cl)cccc1Cl`, the Potency entry was “inactive”.
Same read-out and setting: for `Fc1ccc(C(c2ccc(F)cc2)N2CCN(C/C=C/c3ccccc3)CC2)cc1` the value was “inactive”.
Still for that read-out and setting: for `CCCCNC(=O)NS(=O)(=O)c1ccc(C)cc1` the value was “inactive”.
For the compound `CCC(=O)c1ccc2c(c1)N(CCCN(C)C)c1ccccc1S2`, the Potency entry is “inactive”.
With `COc1ccc(CCN(C)CCCC(C#N)(c2cc(OC)c(OC)c(OC)c2)C(C)C)cc1OC` (stereo not drawn), the Potency entry is “inactive”.
The same measure, in the same setting: under `CN(C)C(=O)Oc1ccc[n+](C)c1` stands “inactive”; under `c1cnc(N2CCN(Cc3ccc4c(c3)OCO4)CC2)nc1`, “inactive”; under `CCOC(=O)c1cnc2c(cnn2CC)c1NN=C(C)C`, “inactive”.
Regarding `CCc1cccc(N(C)C(N)=Nc2cccc3ccccc23)c1`, the Potency result was “inactive”.

The next experiment concerns the target Atrial natriuretic peptide receptor 2 (Homo sapiens) (UniProt P20594). Nature of the experiment: Natriuretic polypeptide receptor (hNpr2) antagonism - Pilot subtype selectivity assay (AID 1347050; calls by dose curve; also: potency is read from the fitted curve at half-maximal effect). The conditions noted are these: NPR2-expressing cells, cGMP antagonist-mode read-out; series mostly up to 38.3 µM. In outline:
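HEK293 cells expressing hNpr2 and a GloSensor cGMP luciferase sensor, 1500/well, preloaded 2 h with 2% GloSensor reagent, compound 30 min, then 1 nM hNppC for 20 min. Antagonism from luminescence after versus baseline pre-read; LOPAC in 1:5 titrations.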
Take `CCN(CC)CCOCCOC(=O)C1(c2ccccc2)CCCC1`: the Potency result was “inactive”.
On to `CC1=C(C)C(=O)C(CCCCC#CCCCC#CCO)=C(C)C1=O`, for which the Potency entry is “inactive”.
With `CN(C)C/C=C(/c1ccc(Br)cc1)c1cccnc1`, the Potency entry was “inactive”.
As for `COCCCC/C(=N\OCCN)c1ccc(C(F)(F)F)cc1`, the Potency result was “inactive”.
On the same count and under the same terms, for `NC(N)=NC(=O)Cc1c(Cl)cccc1Cl` the value was “inactive”; for `Cc1nc2sccn2c(=O)c1CCN1CCC(=C(c2ccc(F)cc2)c2ccc(F)cc2)CC1`, “inactive”; for `C[N+](C)(C)CCCCCCCCCC[N+](C)(C)C`, “inactive”.
On the same count and under the same terms, under `COc1ccc2c(c1OC)C(=O)O[C@@H]2[C@H]1c2c(cc3c(c2OC)OCO3)CCN1C` stands 16.5 µM (active); under `CC[N+](C)(C)c1cccc(O)c1`, “inactive”.
With `CN(C)CC[C@@H](c1ccc(Br)cc1)c1ccccn1`, the Potency entry is “inactive”.
The same measure, in the same setting: under `CN(C)CCN(Cc1cccs1)c1ccccn1` stands “inactive”; under `COCCc1ccc(OCC(O)CNC(C)C)cc1` (stereo not drawn), “inactive”; under `CC(C)COCC(CN(Cc1ccccc1)c1ccccc1)N1CCCC1` (stereo not drawn), “inactive”.
Turning to `CCOC(=O)C1=C(C)NC(C)=C(C(=O)OC)C1c1cccc([N+](=O)[O-])c1` (stereo not drawn), the Potency result was “inactive”.
Still for that read-out and setting: for `C#CCN(C)CCCOc1ccc(Cl)cc1Cl` the value was “inactive”; for `COc1cc(C(=O)OCCCN2CCCN(CCCOC(=O)c3cc(OC)c(OC)c(OC)c3)CC2)cc(OC)c1OC`, “inactive”; for `CC1=NS(=O)(=O)c2cc(Cl)ccc2N1`, “inactive”.
On to `Cc1nc2ccccn2c(=O)c1CCN1CCC(C(=O)c2ccc(F)cc2)CC1`, for which the Potency result was “inactive”.
Still for that read-out and setting: under `C[C@]12CCC(=O)C=C1CC[C@@H]1[C@@H]2CC[C@@]2(C)[C@H]1CC[C@]2(O)C(=O)CO` stands “inactive”; under `Cc1ccc(/C(=C\CN2CCCC2)c2ccccn2)cc1`, “inactive”; under `CN(C(=O)CCCOc1ccc2[nH]c(=O)ccc2c1)C1CCCCC1`, “inactive”.
On to `CCn1nc(C(=O)O)c(=O)c2cc3c(cc21)OCO3`, for which the Potency result was “inactive”.
As for `CN1CCN(C2=Nc3ccccc3Oc3ccc(Cl)cc32)CC1`, the Potency was 16.5 µM (active).
`O=C(CCCN1CCC(O)(c2cccc(C(F)(F)F)c2)CC1)c1ccc(F)cc1`: the Potency entry was “inactive”.
With `NC(N)=N/N=C/c1c(Cl)cccc1Cl`, the Potency entry was “inactive”.
Consider `Fc1ccc(C(c2ccc(F)cc2)N2CCN(C/C=C/c3ccccc3)CC2)cc1`, for which the Potency result is “inactive”.
On the same count and under the same terms, under `CCCCNC(=O)NS(=O)(=O)c1ccc(C)cc1` stands “inactive”.
Turning to `CCC(=O)c1ccc2c(c1)N(CCCN(C)C)c1ccccc1S2`, the Potency result was “inactive”.
On the same count and under the same terms, for `COc1ccc(CCN(C)CCCC(C#N)(c2cc(OC)c(OC)c(OC)c2)C(C)C)cc1OC` (stereo not drawn) the value was “inactive”; for `CN(C)C(=O)Oc1ccc[n+](C)c1`, “inactive”.
Turning to `c1cnc(N2CCN(Cc3ccc4c(c3)OCO4)CC2)nc1`, the Potency entry is “inactive”.
On the same count and under the same terms, for `CCOC(=O)c1cnc2c(cnn2CC)c1NN=C(C)C` the value was “inactive”; for `CCc1cccc(N(C)C(N)=Nc2cccc3ccccc23)c1`, “inactive”.

System in the next experiment: not listed separately
Nature of the experiment: NS1 protein of Zika virus - qHTS assay to identify small molecule inhibitors in human HEK 293 cells (AID 1347053). Also: nearly all actives have a fitted effect of over 55% in size. The conditions noted are these: HEK293 ZIKV MR766 infection, NS1 TR-FRET, 24 h; series mostly up to 46.1 µM. In outline: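 HEK 293; 20 h pre-culture, 37 C/5% CO2; cpd 1 h pre-infection; ZIKV MR766, MOI = 0.5, 24 h, 37 C; TR-FRET NS1 readout (two anti-NS1 Abs); norm. to no-virus vs infected.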
A general note: qHTS replaces the single test concentration by a dilution series.
`CC1=C(C)C(=O)C(CCCCC#CCCCC#CCO)=C(C)C1=O`: the result was inactive.
On the same count and under the same terms, for `CN(C)C/C=C(/c1ccc(Br)cc1)c1cccnc1` the value was “inactive”; for `COCCCC/C(=N\OCCN)c1ccc(C(F)(F)F)cc1`, “inactive”.
With `NC(N)=NC(=O)Cc1c(Cl)cccc1Cl`, the compound was classed as inactive.
For `Cc1nc2sccn2c(=O)c1CCN1CCC(=C(c2ccc(F)cc2)c2ccc(F)cc2)CC1`, the result was inactive.
Take `COc1ccc2c(c1OC)C(=O)O[C@@H]2[C@H]1c2c(cc3c(c2OC)OCO3)CCN1C`: the call was inactive.
Still for that read-out and setting: for `COC(=O)C1=C(C)NC(C)=C(C(=O)OCCN(C)Cc2ccccc2)C1c1cccc([N+](=O)[O-])c1` (stereo not drawn) the value was “inactive”.
On the same count and under the same terms, for `CC[N+](C)(C)c1cccc(O)c1` the value was “inactive”; for `CN(C)CC[C@@H](c1ccc(Br)cc1)c1ccccn1`, “inactive”; for `CN(C)CCN(Cc1cccs1)c1ccccn1`, “inactive”.
On the same count and under the same terms, for `CN(C)CCCN1c2ccccc2Sc2ccc(C(F)(F)F)cc21` the value was “inactive”; for `COCCc1ccc(OCC(O)CNC(C)C)cc1` (stereo not drawn), “inactive”; for `CC(C)COCC(CN(Cc1ccccc1)c1ccccc1)N1CCCC1` (stereo not drawn), “inactive”.
In the case of `CCOC(=O)C1=C(C)NC(C)=C(C(=O)OC)C1c1cccc([N+](=O)[O-])c1` (stereo not drawn), the compound was called inactive.
On the same count and under the same terms, for `C#CCN(C)CCCOc1ccc(Cl)cc1Cl` the value was “inactive”.
Same read-out and setting: for `CC1=NS(=O)(=O)c2cc(Cl)ccc2N1` the value was “inactive”.
Same read-out and setting: for `Cc1nc2ccccn2c(=O)c1CCN1CCC(C(=O)c2ccc(F)cc2)CC1` the value was “inactive”; for `OCCN1CCN(CCCN2c3ccccc3C=Cc3ccccc32)CC1`, “inactive”; for `C[C@]12CCC(=O)C=C1CC[C@@H]1[C@@H]2CC[C@@]2(C)[C@H]1CC[C@]2(O)C(=O)CO`, “inactive”.
As for `Cc1ccc(/C(=C\CN2CCCC2)c2ccccn2)cc1`, the outcome was inactive.
Same read-out and setting: for `CN(C(=O)CCCOc1ccc2[nH]c(=O)ccc2c1)C1CCCCC1` the value was “inactive”.
Same read-out and setting: under `CCn1nc(C(=O)O)c(=O)c2cc3c(cc21)OCO3` stands “inactive”.
For the compound `CN1CCN(C2=Nc3ccccc3Oc3ccc(Cl)cc32)CC1`, the compound was called inactive.
On the same count and under the same terms, for `O=C(CCCN1CCC(O)(c2cccc(C(F)(F)F)c2)CC1)c1ccc(F)cc1` the value was “inactive”; for `Fc1ccc(C(c2ccc(F)cc2)N2CCN(C/C=C/c3ccccc3)CC2)cc1`, “inactive”; for `CCCCNC(=O)NS(=O)(=O)c1ccc(C)cc1`, “inactive”.
In the case of `CCC(=O)c1ccc2c(c1)N(CCCN(C)C)c1ccccc1S2`, the compound was classed as inactive.
Still for that read-out and setting: under `COc1ccc(CCN(C)CCCC(C#N)(c2cc(OC)c(OC)c(OC)c2)C(C)C)cc1OC` (stereo not drawn) stands “inactive”; under `CN(C)C(=O)Oc1ccc[n+](C)c1`, “inactive”; under `c1cnc(N2CCN(Cc3ccc4c(c3)OCO4)CC2)nc1`, “inactive”.
The same measure, in the same setting: under `CCOC(=O)c1cnc2c(cnn2CC)c1NN=C(C)C` stands “inactive”.
Take `CCc1cccc(N(C)C(N)=Nc2cccc3ccccc23)c1`: the compound was called inactive.
